{"source": "PubChem BioAssay AID1259418", "about": "(Broad Institute, 2018)", "note": "Screen size: about 3,400 compounds; about 840 (25%) were called active. Not shown: some 11% with an inconclusive outcome.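 Rule for the calls: active = fitted half-maximal concentration of signal decrease at or below twice the sample's top tested concentration; inconclusive = flat curve between -70 and -30 percent, or poor fit; inactive = flat within 30 percent, signal rise, or potency above limit.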 Only a sample is shown. Potency and affinity values are given separately."}
{"assay": "inhibitors of Toxoplasma growth in IFN-γ-primed HeLa – cell-based, ME49Luc, luciferase, 72 h, dose response (AID 1259418)", "conditions": "T. gondii ME49Luc in IFN-y HeLa, hits give low values, -100% = high-dose IFN-γ control wells; at 19.5 µM unless noted"}
{"smiles": "CC(C)(C)c1ccc(CSC2=Nc3ccccc3C3=NC(CCC(=O)NCc4ccco4)C(=O)N23)cc1", "note": "(centres undefined)", "max activity": "15.7% [at 0.16 µM] (inactive)"}
{"smiles": "O=C(CC1N=C2c3ccccc3N=C(SCc3ccccc3F)N2C1=O)NCc1ccco1", "note": "(centres undefined)", "max activity": "-17.8% (inactive)"}
{"smiles": "Cc1ccc(CSC2=Nc3ccccc3C3=NC(CCC(=O)NCc4ccco4)C(=O)N23)cc1", "note": "(centres undefined)", "max activity": "39.1% (inactive)"}
{"smiles": "Cc1ccc(CSC2=Nc3ccccc3C3=NC(CC(=O)NCc4ccco4)C(=O)N23)cc1", "note": "(centres undefined)", "max activity": "10.3% [at 0.35 µM] (inactive)"}
{"smiles": "Cc1nc(OCC(=O)Nc2cccc(Cl)c2)c2ccccc2n1", "max activity": "-6.84% [at 0.35 µM] (inactive)"}
{"smiles": "Cc1ccc(C)c(-c2coc(-c3ccc(NC(=O)C(C)(C)C)cc3)n2)c1", "max activity": "13.3% [at 0.16 µM] (inactive)"}
{"smiles": "COCCN1CCN(S(=O)(=O)c2ccccc2)Cc2cccnc21", "max activity": "18.1% (inactive)"}
{"smiles": "COc1ccc(OC)c(NC(=O)COc2nc(C)nc3ccccc23)c1", "max activity": "27.6% [at 2.6 µM] (inactive)"}
{"smiles": "Cc1cc(C)c(NC(=O)COc2nc(C)nc3ccccc23)c(C)c1", "max activity": "-16.7% [at 0.68 µM] (inactive)"}
{"smiles": "COC(=O)c1ccc(Cl)cc1NC(=O)COc1nc(C)nc2ccccc12", "max activity": "29% [at 0.16 µM] (inactive)"}
{"smiles": "CCc1cccc(C)c1NC(=O)COc1nc(C)nc2ccccc12", "max activity": "13.2% [at 0.68 µM] (inactive)"}
{"smiles": "Cc1cc(C)cc(NC(=O)COc2nc(C)nc3ccccc23)c1", "max activity": "-16.7% [at 5 µM] (inactive)"}
{"smiles": "CCOC(=O)c1ccccc1NC(=O)COc1nc(C)nc2ccccc12", "max activity": "26.7% [at 10 µM] (inactive)"}
{"smiles": "Cc1nc(OCC(=O)Nc2cccc(Br)c2)c2ccccc2n1", "max activity": "18% [at 0.35 µM] (inactive)"}
{"smiles": "COc1ccc(C)cc1NC(=O)COc1nc(C)nc2ccccc12", "max activity": "17.5% [at 0.68 µM] (inactive)"}
{"smiles": "CCOc1cccc(CC(=O)N2CCC3(CC2)Nc2cc(F)ccc2-n2cccc23)c1OCC", "max activity": "11.6% [at 0.35 µM] (inactive)"}
{"smiles": "O=C(NCCc1csc(-c2ccccc2)n1)[C@H]1CSCN1C(=O)Cc1ccc(F)cc1", "max activity": "10.7% [at 10 µM] (inactive)"}
{"smiles": "Cc1ccc(C)c(-c2coc(-c3ccc(NC(=O)NCc4ccc(F)cc4)cc3)n2)c1", "max activity": "-8.97% [at 1.35 µM] (inactive)"}
{"smiles": "CCOc1ccc(C(=O)N2CCC3(CC2)Nc2ccc(C)c(C)c2-n2cccc23)cc1", "max activity": "-13.2% (inactive)"}
{"smiles": "Cc1cccc(C(=O)Nc2c(C(=O)NCc3ccccn3)[nH]c3ccccc23)c1", "max activity": "17.8% [at 2.6 µM] (inactive)"}
{"smiles": "CN(C)CCN1CCC2(CCCN(C(=O)C3CCOC3)C2)C1=O", "note": "(centres undefined)", "max activity": "39.4% (inactive)"}
{"smiles": "Cc1cccc(-c2nc(Cn3nnc(-c4nc(-c5ccccc5C)no4)c3C)c(C)o2)c1", "max activity": "5.08% [at 0.35 µM] (inactive)"}
{"smiles": "O=C(Nc1ccc(-c2nc(-c3cccc(Br)c3)co2)cc1)c1ccco1", "max activity": "21.7% (inactive)"}
{"smiles": "O=C(NCCc1csc(-c2ccccc2)n1)[C@H]1CCCN1C(=O)COc1ccccc1", "max activity": "-18.8% (inactive)"}
{"smiles": "COc1cc(NC(=O)COc2nc(C)nc3ccccc23)cc(OC)c1", "max activity": "-12.3% [at 0.35 µM] (inactive)"}
{"smiles": "Cc1nc(OCC(=O)Nc2ccccc2)c2ccccc2n1", "max activity": "12.4% [at 0.16 µM] (inactive)"}
{"smiles": "Cc1nc(OCC(=O)Nc2ccc(F)cc2F)c2ccccc2n1", "max activity": "-20.9% [at 1.35 µM] (inactive)"}
{"smiles": "CCc1nc(OCC(=O)NCc2ccc3c(c2)OCO3)c2ccccc2n1", "max activity": "11.9% [at 0.35 µM] (inactive)"}
{"smiles": "COc1ccc(NC(=O)COc2nc(C)nc3ccccc23)cc1", "max activity": "19.3% [at 0.68 µM] (inactive)"}
{"smiles": "Cc1nc(OCC(=O)Nc2ccc(Cl)cc2F)c2ccccc2n1", "max activity": "-13% [at 0.16 µM] (inactive)"}
{"smiles": "Cc1nc(OCC(=O)Nc2ccc(F)cc2)c2ccccc2n1", "max activity": "17.7% [at 10 µM] (inactive)"}
{"smiles": "Cc1nc(OCC(=O)Nc2ccc3c(c2)OCO3)c2ccccc2n1", "max activity": "12.1% [at 5 µM] (inactive)"}
{"smiles": "O=C(Cc1ccc(F)cc1)N1CCC2(CC1)Nc1cc(F)ccc1-n1cccc12", "max activity": "16% [at 0.16 µM] (inactive)"}
{"smiles": "O=C(NCc1ccccc1)Nc1ccc(-c2nc(-c3ccccc3)co2)cc1", "max activity": "42.6% (inactive)"}
{"smiles": "CCc1cc(C2CCCN2C(=O)Cn2nc(C(F)(F)F)c3c2CCCC3)on1", "note": "(centres undefined)", "max activity": "14.3% [at 0.16 µM] (inactive)"}
{"smiles": "Cc1cc(C2CCCN2C(=O)Cn2nc(C(F)(F)F)cc2C)no1", "note": "(centres undefined)", "max activity": "11.8% [at 2.6 µM] (inactive)"}
{"smiles": "CC(C)c1cc(C2CCCN2C(=O)Cn2nc(C(F)(F)F)c3c2CCCC3)on1", "note": "(centres undefined)", "max activity": "9.58% [at 2.6 µM] (inactive)"}
{"smiles": "CC(C)c1cc(C2CCCN2C(=O)Cn2nc(C(F)(F)F)c3c2CCCC3)no1", "note": "(centres undefined)", "max activity": "6.95% [at 0.16 µM] (inactive)"}
{"smiles": "CCCc1cc(C2CCCN2C(=O)Cn2nc(C(F)(F)F)cc2C)no1", "note": "(centres undefined)", "max activity": "9.64% [at 1.35 µM] (inactive)"}
{"smiles": "Cc1cc(C2CCCN2C(=O)Cn2nc(C(F)(F)F)c3c2CCCC3)on1", "note": "(centres undefined)", "max activity": "-9.58% [at 0.16 µM] (inactive)"}
{"smiles": "COCCCNC(=O)Cn1c(=O)c(S(=O)(=O)c2ccccc2)cc2ccccc21", "max activity": "-8.44% [at 0.35 µM] (inactive)"}
{"smiles": "Cc1ccc(-c2nc3c(s2)CN(S(=O)(=O)c2ccc(Cl)cc2)CC3)cc1", "max activity": "6.55% [at 10 µM] (inactive)"}
{"smiles": "COc1cccc(CC(=O)N2CCC3(CC2)Nc2cc(OC)ccc2-n2cccc23)c1", "max activity": "12.8% [at 0.35 µM] (inactive)"}
{"smiles": "COc1ccc(CCNc2nc(SCc3cc(=O)n4cc(Cl)ccc4n3)nc3ccccc23)cc1OC", "max activity": "12.8% (inactive)"}
{"smiles": "CN1C[C@H]2CN(Cc3ccc4c(c3)OCO4)CCC[C@@]2(C(=O)O)C1", "max activity": "12.4% (inactive)"}
{"smiles": "Cc1ccc(Cn2c(CN3CCC(C(=O)NCc4cccnc4)CC3)cc3ccccc32)cc1", "max activity": "16.6% [at 2.6 µM] (inactive)"}
{"smiles": "COc1cccc(C(=O)N2CCC3(CC2)Nc2ccc(Cl)cc2-n2cccc23)c1", "max activity": "7.04% [at 10 µM] (inactive)"}
{"smiles": "Cc1cccc(OCC(=O)N2CCC(C(=O)NCCc3csc(-c4ccccc4)n3)CC2)c1", "max activity": "9.91% (inactive)"}
{"smiles": "CCc1cnc(N2CCc3cc(C(=O)NCC4CC4)c(N(C)C)nc3CC2)nc1", "max activity": "-14.2% [at 2.6 µM] (inactive)"}
{"smiles": "CN(C)C(=O)c1cc2c(nc1NCC1CC1)CCN(Cc1ccccn1)CC2", "max activity": "32.5% (inactive)"}
{"smiles": "COc1ccc(C(=O)N2CCC3(CC2)Nc2ccc(Cl)cc2-n2cccc23)cc1OC", "max activity": "9.68% [at 0.68 µM] (inactive)"}
{"smiles": "O=C(Nc1ccc(-c2nc(-c3ccccc3)co2)cc1)C1CCCCC1", "max activity": "11.6% [at 10 µM] (inactive)"}
{"smiles": "CCc1ccc(-c2noc(-c3nnn(Cc4nc(-c5ccccc5OC)oc4C)c3C)n2)cc1", "max activity": "11.7% [at 1.35 µM] (inactive)"}
{"smiles": "Cc1cccc(OCC(=O)N2CCC[C@@H]2C(=O)NCCc2csc(-c3ccccc3)n2)c1", "max activity": "9.84% [at 2.6 µM] (inactive)"}
{"smiles": "O=C(Cc1cccnc1)N1CC(=O)N2[C@@H](CO)[C@H](c3ccc(C#CC4CCCCC4)cc3)[C@@H]2C1", "max activity": "14.3% [at 10 µM] (inactive)"}
{"smiles": "COCC(=O)N1CC(=O)N2[C@H](CO)[C@H](c3ccc(C#CC4CC4)cc3)[C@@H]2C1", "max activity": "43.4% (inactive)"}
{"smiles": "COCC(=O)N1CC(=O)N2[C@H](CO)[C@@H](c3ccc(C#CC4CC4)cc3)[C@@H]2C1", "max activity": "39.9% (inactive)"}
{"smiles": "Cc1ccc(-c2noc(-c3nnn(Cc4nc(-c5ccccc5)oc4C)c3C)n2)cc1C", "max activity": "6.16% (inactive)"}
{"smiles": "O=C(Cc1cccs1)N1CCC2(CC1)Nc1cc(F)ccc1-n1cccc12", "max activity": "7.4% [at 2.6 µM] (inactive)"}
{"smiles": "Cc1cccc(S(=O)(=O)N2CCC(C(=O)NCCc3csc(C)n3)CC2)c1", "max activity": "-8.91% (inactive)"}
{"smiles": "COc1ccccc1-c1nc(Cn2nnc(-c3nc(-c4cccc(OC)c4OC)no3)c2C)c(C)o1", "max activity": "-11.2% (inactive)"}
{"smiles": "Cc1ccc(-c2noc(-c3nnn(Cc4nc(-c5ccccc5)oc4C)c3C)n2)cc1", "max activity": "8.04% (inactive)"}
{"smiles": "O=C(Nc1ccc(-c2nc(-c3ccccc3)co2)cc1)Nc1ccc(F)c(Cl)c1", "max activity": "15.9% (inactive)"}
{"smiles": "CC(C)CNC(=O)C1Cn2ccnc2C2(CCN(c3ncccn3)CC2)O1", "note": "(centres undefined)", "max activity": "47.8% (inactive)"}
{"smiles": "Cc1cccc(-c2nc(Cn3nnc(-c4nc(-c5cccc(Br)c5)no4)c3C)c(C)o2)c1", "max activity": "7% [at 0.68 µM] (inactive)"}
{"smiles": "COCCNC1=NCCNC12CCN(S(=O)(=O)c1ccc(C(C)C)cc1)CC2", "max activity": "-6.8% [at 1.35 µM] (inactive)"}
{"smiles": "CC(C)c1ccc(S(=O)(=O)N2CCC3(CC2)NCCN=C3NCc2ccc(F)cc2)cc1", "max activity": "-13.4% [at 10 µM] (inactive)"}
{"smiles": "COc1ccccc1CCC(=O)Nc1ccc2c(c1)CCC(=O)N2C", "max activity": "-10.7% [at 0.16 µM] (inactive)"}
{"smiles": "O=C1CCc2cc(NC(=O)c3cncc(Br)c3)ccc2N1", "max activity": "4.53% [at 0.68 µM] (inactive)"}
{"smiles": "Cc1cccc(NC(=O)Nc2ccc(-c3nc(-c4cc(C)ccc4C)co3)cc2)c1", "max activity": "6.67% (inactive)"}
{"smiles": "CC(C)CC#Cc1ccc([C@@H]2[C@H]3CN(C(=O)Nc4cc(F)ccc4F)CC(=O)N3[C@H]2CO)cc1", "max activity": "2.95% [at 0.16 µM] (inactive)"}
{"smiles": "Cc1oc(-c2ccccc2)nc1Cn1nnc(-c2nc(-c3cccc(C(F)(F)F)c3)no2)c1C", "max activity": "-10.4% [at 0.35 µM] (inactive)"}
{"smiles": "CCC(C(=O)N1CCC2(CC1)Nc1cc(OC)ccc1-n1cccc12)c1ccccc1", "note": "(centres undefined)", "max activity": "9.09% [at 0.35 µM] (inactive)"}
{"smiles": "N#CCSC1=Nc2ccccc2C2=NC(CCC(=O)NCCc3ccccc3)C(=O)N12", "note": "(centres undefined)", "max activity": "23.8% [at 0.16 µM] (inactive)"}
{"smiles": "O=C(CC1N=C2c3ccccc3N=C(SCc3cccc(F)c3)N2C1=O)NCc1ccc(F)cc1", "note": "(centres undefined)", "max activity": "31.4% [at 2.6 µM] (inactive)"}
{"smiles": "O=C(CCC1N=C2c3ccccc3N=C(SCc3cccc(F)c3)N2C1=O)NCCc1ccccc1", "note": "(centres undefined)", "max activity": "28.7% (inactive)"}
{"smiles": "O=C(CC1N=C2c3ccccc3N=C(SCc3ccc(F)cc3)N2C1=O)NCc1ccccc1", "note": "(centres undefined)", "max activity": "12.9% [at 10 µM] (inactive)"}
{"smiles": "COc1ccccc1CNC(=O)CCC1N=C2c3ccccc3N=C(SCc3ccc(C)cc3)N2C1=O", "note": "(centres undefined)", "max activity": "16.9% [at 0.16 µM] (inactive)"}
{"smiles": "CCOC(=O)CSC1=Nc2ccccc2C2=NC(CCC(=O)NCCc3ccccc3)C(=O)N12", "note": "(centres undefined)", "max activity": "12.5% (inactive)"}
